Counter-ions that a name gives are not always drawn.
The compounds below were run on Danio rerio larvae (5 dpf) (assay: combined optomotor response (time in upper well half, down vs up moving lines, periods 7-14) minus DMSO control (percentage points); higher = stronger optomotor response than DMSO larvae). Details: 10 µM; exposure time: 3 h pre-incubation + 3 h imaging.
Protocol: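 Wild-type 5 dpf zebrafish larvae (n=48 per drug, 96-well plates, 28.5 °C) were exposed to Tocris FDA-approved library compounds at 10 µM (0.1% DMSO) for 3 h before and 3 h during imaging. Images were taken every 6 s during visual and acoustic stimuli, and larvae were tracked with Z-LaP Tracker. Each measure is the treated-group mean minus the DMSO control mean (n=844), in percentage points. This mapping covers compounds with 5-character plate codes.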

SMILES | combined optomotor response
COc1ccc(C(CN(C)C)C2(O)CCCCC2)cc1 (stereo unspecified) [Venlafaxine hydrochloride] | -1.24

Source: the supplement of paper PMC9950053
